Out of some 310,000 compounds screened, about 14,000 (4.5%) showed an effect of 50% or more. The effect is printed as a negative number. The sample as a whole holds a higher share of strong results than the screen did.
target: human ether-à-go-go-related gene (hERG) potassium channel (human, UniProt Q12809); assay: primary screen, population patch clamp on CHO cells stably expressing hERG; higher = less effect of the substance
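Also: peak tail current of the secondary pulse compared with the same well before compound.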

Sequence of human ether-à-go-go-related gene (hERG) potassium channel (Q12809 whole entry, looked up): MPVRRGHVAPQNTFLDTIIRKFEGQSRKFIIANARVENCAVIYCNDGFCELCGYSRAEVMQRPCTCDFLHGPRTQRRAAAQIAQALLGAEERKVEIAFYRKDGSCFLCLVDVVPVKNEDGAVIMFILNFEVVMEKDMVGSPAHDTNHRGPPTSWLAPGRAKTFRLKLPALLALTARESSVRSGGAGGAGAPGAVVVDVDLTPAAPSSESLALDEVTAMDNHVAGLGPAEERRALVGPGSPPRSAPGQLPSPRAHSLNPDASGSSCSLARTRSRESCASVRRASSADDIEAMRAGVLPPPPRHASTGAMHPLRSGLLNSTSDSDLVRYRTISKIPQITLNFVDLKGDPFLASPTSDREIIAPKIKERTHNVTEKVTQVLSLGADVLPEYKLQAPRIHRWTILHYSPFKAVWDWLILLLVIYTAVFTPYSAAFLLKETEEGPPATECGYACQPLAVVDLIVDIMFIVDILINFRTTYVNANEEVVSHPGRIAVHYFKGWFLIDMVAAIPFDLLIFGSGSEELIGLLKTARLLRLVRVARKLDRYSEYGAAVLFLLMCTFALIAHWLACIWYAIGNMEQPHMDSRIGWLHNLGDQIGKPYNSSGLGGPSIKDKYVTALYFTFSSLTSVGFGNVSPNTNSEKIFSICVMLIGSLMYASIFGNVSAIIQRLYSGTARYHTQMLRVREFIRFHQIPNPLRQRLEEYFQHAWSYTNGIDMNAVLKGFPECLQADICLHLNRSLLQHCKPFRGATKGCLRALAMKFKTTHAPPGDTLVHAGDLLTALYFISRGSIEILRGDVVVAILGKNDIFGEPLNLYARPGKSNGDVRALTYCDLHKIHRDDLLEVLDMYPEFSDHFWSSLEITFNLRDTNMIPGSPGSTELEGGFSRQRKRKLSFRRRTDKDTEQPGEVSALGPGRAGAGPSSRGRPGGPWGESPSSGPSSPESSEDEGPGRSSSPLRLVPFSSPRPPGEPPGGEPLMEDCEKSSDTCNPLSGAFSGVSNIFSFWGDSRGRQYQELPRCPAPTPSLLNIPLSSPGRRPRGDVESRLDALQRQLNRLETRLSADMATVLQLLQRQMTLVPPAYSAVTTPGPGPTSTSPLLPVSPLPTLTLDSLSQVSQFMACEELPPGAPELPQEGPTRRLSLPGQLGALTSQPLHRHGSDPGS

| Compound | hERG current change (%, negative = inhibition) at 10uM [%] |
| --- | --- |
| CCN(CC(=O)NCc1ccc(F)cc1)CC(=O)Nc1ccc(S(=O)(=O)N2CCCC2)cc1 | -22.8 |
| O=C1CC(=O)N(CCc2ccc(F)cc2)C(=O)N1 | 9.33 |
| CSCCC(NC(=O)COc1ccccc1)C(=O)N(C)Cc1ccc(F)cc1 (stereo not shown) | -50.3 |
| CCNC(=O)NC(=O)COC(=O)CCCSc1nc2ccccc2s1 | -8.6 |
| CCS(=O)(=O)N1N=C(c2ccc(NS(C)(=O)=O)cc2)CC1c1ccccc1 (stereo not shown) | -62.1 |
| O=C(Nc1ccccc1Sc1ccccc1)c1ccc(F)cc1 | -7.65 |
| O=C(Nc1nc2ccc(Cl)cc2s1)[C@@H]1CCCN1C(=O)c1cccs1 | 3.87 |
| COc1ccc(C(=O)Nc2ccc(Cl)cc2C(=O)NCCN2CCOCC2)cc1 | -12.3 |
| c1ccc(Cc2nc3ccccc3n2Cc2ccccc2)cc1 | -53.4 |
| O=C(C1CCCN(CCCc2ccccc2)C1)N1CCCCC1 (stereo not shown) | -38.8 |
| CCN(C(=O)c1ccnn1C)c1ccccc1 | 4.75 |
| CC1CCCCN1C(=O)COC(=O)c1ccc2c(c1)C(=O)N(Cc1ccco1)C2=O (stereo not shown) | -34.9 |
| CCOc1ccc(CNn2nnnc2N)cc1 | -6.35 |
| Cn1c(-c2ccc(Br)cc2)cnc1NCc1cccnc1 | -41.3 |
| CCc1ccc2[nH]cc(C(=O)OCCOC)c(=O)c2c1 | 4.42 |
| CC1(c2ccccc2)NC(=O)N(CC(=O)Nc2nc(-c3ccccn3)cs2)C1=O (stereo not shown) | 0.219 |
| COc1ccc(NC(=O)C/C(C)=N/NC(=O)COc2ccc(OC)cc2)cc1 | -18.8 |
| O=C(COC(=O)CSc1ccc([N+](=O)[O-])cc1)NCC1CCCO1 (stereo not shown) | 12.3 |
| CCOC(=O)N1CCC(NC(=O)CS(=O)Cc2nc(-c3ccc(C)cc3)oc2C)CC1 (stereo not shown) | -2.4 |
| CCOc1cc(/C=C/C(=O)c2ccc(OC)c(CN3CCOCC3)c2)cc(Br)c1O | -32.5 |
| Cc1ccc(S(=O)(=O)N2CCCCC2)cc1NC(=O)CSc1nnc(N)s1 | -20.2 |
| COc1ccc(NC(=O)c2ccc(Cn3cc(Cl)cn3)cc2)cc1 | 1.21 |

| Compound | hERG current change (%, negative = inhibition) at 10uM [%] |
| --- | --- |
| CC(C)c1ccc(NC(=O)CSc2nc(=O)n(CCCN3CCOCC3)c3c2CCC3)cc1 | -51.3 |
| COc1ccccc1NC(=O)CN1CCN(Cc2ccccc2)CC1 | -67.6 |
| COc1ccc(CCNC(=O)COc2ccc(N(C)S(=O)(=O)c3ccc(C)cc3)cc2)cc1 | 6.95 |
| O=Cc1cn(CC(O)CN2CCCCC2)c2ccccc12 (stereo not shown) | 27.3 |
| COCCCN(C)C1CCN(C(=O)Nc2ccc(F)cc2)CC1 | -28.8 |
| CCn1c(SCC(=O)NCCc2ccccc2)nc2c(c1=O)SC(C)C2 (stereo not shown) | 5.03 |
| c1ccc(CC2CCN(Cc3nc(-c4ccccc4)no3)CC2)cc1 | -8.93 |
| Cc1cc(C)c(OCCCNCc2ccccc2)c(Br)c1.O=C(O)C(=O)O | -10.7 |
| CC1(C)CC(=O)C(C(=O)c2ccccc2)C(=O)C1Cl (stereo not shown) | 3.06 |
| COC(=O)c1[nH]c2ccccc2c1NC(=O)CN1CCN(C(=O)c2ccco2)CC1 | -32.8 |
| Cc1ccccc1OCc1nnc(SCCN2CCCC2)n1-c1ccccc1.Cl | -65.3 |
| O=C(N/N=C\c1ccc(F)cc1)c1ccc(Cn2cc(Br)c([N+](=O)[O-])n2)o1 | -59.9 |
| CSc1sc(-c2nnc(SCC(=O)Nc3ccc(Cl)cc3)n2C)c2c1C=CCC2 | 10.5 |
| CC(C)(C)n1nnnc1C(c1ccc(F)cc1)N1CCC(C(N)=O)CC1.Cl (stereo not shown) | 11.3 |
| CCOc1ccc(-n2c(SCc3nc(-c4ccc(C)cc4)no3)nnc2-c2ccncc2)cc1 | -73.2 |
| O=C(Nc1cc(F)cc(F)c1)c1ccc(NCCc2ccccc2)c([N+](=O)[O-])c1 | 3.74 |
| CCC(C)[C@H](NC(=O)OC(C)(C)C)C(=O)N/N=C/c1ccc2nccnc2c1 (stereo partly shown) | -13.8 |
| C/C(=N\NC(=O)CN1CCN(Cc2ccccc2)CC1)c1cccs1 | -50.9 |
| Clc1ccc2nc(C3CCN(Cc4nnnn4C4CCCCC4)CC3)[nH]c2c1 | -59.2 |
| COC(=O)c1cccc(S(=O)(=O)N2CCC(NC(=O)NC34CC5CC(CC(C5)C3)C4)CC2)c1 | 4.44 |
| O=C(NCCc1ccco1)C(=O)NCC1CCCN1S(=O)(=O)c1ccccc1 (stereo not shown) | -33.5 |
| COc1cccc(OCC(O)CN2C(C)CCCC2C)c1.Cl (stereo not shown) | 10.8 |

| Compound | hERG current change (%, negative = inhibition) at 10uM [%] |
| --- | --- |
| Cc1ccc(CN2CCN(Cc3cn(C)nc3C)CC2CCO)o1 (stereo not shown) | 12.4 |
| COc1ccc(CCNC(=O)c2ccc(CN3CCC(Cc4ccccc4)CC3)cc2)cc1OC | -67.9 |
| O=C(CNC(=O)c1sc2ccccc2c1Cl)Nc1ccccc1F | -6.72 |
| COc1ccc(/C=C(\NC(=O)c2ccc([N+](=O)[O-])cc2)C(=O)NCCCN2CCOCC2)cc1 | -77 |
| COc1ccc(C/C(N)=N/OC(=O)C(c2ccccc2)c2ccccc2)cc1OC | -14.5 |
| CCC1CCCCN1CCCNC(=O)C1CCN(Cc2nc(-c3ccc(Cl)cc3)oc2C)CC1 (stereo not shown) | -42.2 |
| O=C(O)/C=C\C(=O)O.c1ccc2c(c1)CC1CNCc3cccc(c31)S2 (stereo not shown) | -49.5 |
| Cc1cc(-c2ccc(C)c(S(=O)(=O)N3CCN(c4ccc([N+](=O)[O-])cc4)CC3)c2)on1 | -67.8 |
| CC(C)(C)NC(=O)CN(CCN1CCOCC1)C(=O)CNS(=O)(=O)c1ccccc1 | 19.4 |
| CN(CC(=O)Nc1ccccc1Br)C(=O)c1cccn1C | 16.2 |
| CS(=O)(=O)Nc1cccc(C2=NN(S(C)(=O)=O)C(c3ccccc3)C2)c1 (stereo not shown) | -30.9 |
| COC(=O)c1ccc(C(=O)OC)c(NC(=S)N2CCC(N3CCCCC3)CC2)c1 | -15 |
| N#C/C(=C/c1cc[nH]c1)C(N)=S | 14.2 |
| CCCCn1c(SCC(=O)NCc2ccccc2)nc2ccc(N3CCOCC3)cc2c1=O | -13.9 |
| Cl.Oc1cccc(Nc2c3ccccc3nc3ccccc23)c1 | -17.6 |
| C=CCNC(=O)c1nn2cccnc2c1Cl | 12.7 |
| O=C1CC(N2CCN(c3ccc(F)cc3)CC2)C(=O)N1c1ccc(F)cc1 (stereo not shown) | 1.07 |
| O=C(CN(Cc1ccc2c(c1)OCO2)C(=O)CNC(=O)c1ccco1)NC1CCCCC1 | -7.83 |
| O=C(NCCN1CCOCC1)c1ccc(CS(=O)(=O)c2ccc(Br)cc2)o1 | -2.9 |
| CCC(CNc1cc(OC)cc2cccnc12)NC1CCCCC1 (stereo not shown) | -26.2 |
| CC1(C)N=C(N)NC(Nc2ccccc2)=N1 | 2.96 |
| Clc1ccc(-c2csc(=Nc3cccnc3)n2CCCn2ccnc2)cc1Cl | -67.3 |

| Compound | hERG current change (%, negative = inhibition) at 10uM [%] |
| --- | --- |
| CCOC(=O)c1cc(-c2ccc(OC)cc2)n(CCC(=O)NCCN2CCC(C)CC2)c1C | -52.4 |
| COCC(C)N1CCC(n2nccc2NC(=O)c2ccccc2Cl)CC1 (stereo not shown) | -47.9 |
| O=C(Nc1ccc(N2CCCC2)cc1)c1cc2ccccc2o1 | 20.4 |
| CCOC(=O)c1ccc(N2Cc3ccccc3C2=N)cc1 | -61.3 |
| CN(C)c1ccc2c3c(ccc(N(C)C)c13)COC2 | -34.8 |
| Cc1cccc2sc(NC(=O)c3ccc(OCC4CCCO4)cc3)nc12 (stereo not shown) | 9.85 |
| CCN1CCN(CCCN(Cc2ccco2)C(=S)Nc2ccc(Cl)c(C)c2)CC1 | -74.8 |
| Cc1csc(NC(=O)C(C)Oc2ccc(Cl)cc2C)n1 (stereo not shown) | -21 |
| Cc1ccc(Cn2nc(C)c(NC(=O)CSc3nc4c(c(C(F)(F)F)n3)CCc3ccccc3-4)c2C)cc1 | 13.1 |
| CCC(C)OC(=O)C[N+](C)(C)CCOC1CC2CCC1(C)C2(C)C.[Cl-] (stereo not shown) | -17.3 |
| CCn1c(/N=C/c2ccccc2NS(=O)(=O)c2ccc(C)cc2)nc2ccccc21 | -19.8 |
| Cc1ccccc1CNC(=O)C1CCC(=O)N(Cc2cccc(F)c2)C1 (stereo not shown) | -8.38 |
| CN1CCN(S(=O)(=O)c2cccc(C(=O)Nc3sccc3C#N)c2)CC1 | -5.03 |
| O=C(NNC(=O)c1ccc(S(=O)(=O)N2CCOCC2)cc1)c1ccccc1 | 17.5 |
| COc1ccc(C2CC3(CC(C)(C)NC(=S)N3)Oc3cc(O)cc(C)c32)cc1 (stereo not shown) | 14.6 |
| COc1ccccc1CN1CCN(Cc2nc(-c3cccs3)no2)CC1 | -42.8 |
| O=C(C[C@H]1C(=O)N(C2CCCCC2)C[C@@H]1Cc1ccccc1)Nc1ccccc1 | -27.4 |
| CCCCCn1c(=O)c(C(=O)NCc2ccncc2)c(O)c2ccccc21 | -53.7 |
| CCOc1cc(CN2CCN(c3ccc(C(C)=O)cc3)CC2)ccc1OC | -23.5 |
| CC(=O)Oc1ccc(N2C(=O)CCC2=O)cc1 | 16 |
| CC(=O)N1CCN(Cc2ccc(Br)s2)CC1 | -2.46 |
| CCCC(C)(C)NC(=O)CCCCC(=O)NC(C)(C)CCC | -9.49 |
